# Measured values as given in PMC11062922 (Nature Chemical Biology, 2023).
# Like-named read-outs stand apart in the source and are kept apart here.
# Tests used:
# Set-up in all cases: species or system human, MV4-11 + K-562 + COLO205 + SK-N-BE2 + OVCAR-8
# [1] = test system: AKT1; details: read-out: apparent Kd, n = 1
# [2] = test system: AKT2; details: read-out: apparent Kd, n = 1
# [3] = test system: HCK; details: read-out: apparent Kd; compound concentrations:100 nM and 1000 nM (sheet 'Samples'); n = 1
# [4] = test system: MAP2K2; details: read-out: apparent Kd; compound concentrations:100 nM and 1000 nM (sheet 'Samples'); n = 1
# [5] = test system: NQO1; details: read-out: apparent Kd; compound concentrations:100 nM and 1000 nM (sheet 'Samples'); n = 1
# [6] = test system: RET; details: read-out: apparent Kd; compound concentrations:100 nM and 1000 nM (sheet 'Samples'); n = 1
# [7] = test system: TP53RK; details: read-out: apparent Kd; compound concentrations:100 nM and 1000 nM (sheet 'Samples'); n = 1
# [8] = test system: YES1; details: read-out: apparent Kd; compound concentrations:100 nM and 1000 nM (sheet 'Samples'); n = 1
# [9] = test system: BMPR1A; details: read-out: apparent Kd; compound concentrations: 100 nM and 1000 nM (sheet 'Samples'), CATDS: 0.16431444601058101; n = 1
# [10] = test system: CAMK4; details: read-out: apparent Kd; compound concentrations: 100 nM and 1000 nM (sheet 'Samples'), CATDS: 0.11933253309467701; n = 1
# [11] = test system: EGFR; details: read-out: apparent Kd; compound concentrations: 100 nM and 1000 nM (sheet 'Samples'), CATDS: 0.109679225268286; n = 1
# [12] = test system: ILK; details: read-out: apparent Kd; compound concentrations: 100 nM and 1000 nM (sheet 'Samples'), CATDS: 0.116106966266716; n = 1
# [13] = test system: OPA1; details: read-out: apparent Kd; compound concentrations: 100 nM and 1000 nM (sheet 'Samples'), CATDS: 0.52668483019397605; n = 1
# [14] = test system: PIK3C3; details: read-out: apparent Kd; compound concentrations: 100 nM and 1000 nM (sheet 'Samples'), CATDS: 0.14677884590005799; n = 1
# [15] = test system: AKT3; details: read-out: apparent Kd, n = 1
# [16] = test system: CIT; details: read-out: apparent Kd; compound concentrations: 100 nM and 1000 nM (sheet 'Samples'), CATDS: 2.7482144104810799E-2; n = 1
# [17] = test system: GSK3A; details: read-out: apparent Kd; compound concentrations: 100 nM and 1000 nM (sheet 'Samples'), CATDS: 6.2878990302183399E-2; n = 1
# [18] = test system: GSK3B; details: read-out: apparent Kd; compound concentrations: 100 nM and 1000 nM (sheet 'Samples'), CATDS: 5.5559924345407602E-2; n = 1
# [19] = test system: LATS1; details: read-out: apparent Kd; compound concentrations: 100 nM and 1000 nM (sheet 'Samples'), CATDS: 4.8333915347555698E-2; n = 1
# [20] = test system: MARK2; details: read-out: apparent Kd; compound concentrations: 100 nM and 1000 nM (sheet 'Samples'), CATDS: 4.76140671076506E-2; n = 1
# [21] = test system: MARK3; details: read-out: apparent Kd; compound concentrations: 100 nM and 1000 nM (sheet 'Samples'), CATDS: 5.1082901600924303E-2; n = 1
# [22] = test system: MARK4; details: read-out: apparent Kd; compound concentrations: 100 nM and 1000 nM (sheet 'Samples'), CATDS: 4.9590510521074001E-2; n = 1
# [23] = test system: PAK4; details: read-out: apparent Kd; compound concentrations: 100 nM and 1000 nM (sheet 'Samples'), CATDS: 0.104490197523791; n = 1
# [24] = test system: PAK6; details: read-out: apparent Kd; compound concentrations: 100 nM and 1000 nM (sheet 'Samples'), CATDS: 0.160954118330599; n = 1
# [25] = test system: PKN1; details: read-out: apparent Kd; compound concentrations: 100 nM and 1000 nM (sheet 'Samples'), CATDS: 6.8915050548370396E-2; n = 1
# [26] = test system: PRKAA2; details: read-out: apparent Kd; compound concentrations: 100 nM and 1000 nM (sheet 'Samples'), CATDS: 2.6285000431917799E-2; n = 1
# [27] = test system: PRKACA; details: read-out: apparent Kd; compound concentrations: 100 nM and 1000 nM (sheet 'Samples'), CATDS: 4.9144940605522901E-2; n = 1
# [28] = test system: PRKAG2; details: read-out: apparent Kd; compound concentrations: 100 nM and 1000 nM (sheet 'Samples'), CATDS: 2.7426405634362501E-2; n = 1
# [29] = test system: PRKCB; details: read-out: apparent Kd; compound concentrations: 100 nM and 1000 nM (sheet 'Samples'), CATDS: 2.6716167566890599E-2; n = 1
# [30] = test system: PRKCD; details: read-out: apparent Kd; compound concentrations: 100 nM and 1000 nM (sheet 'Samples'), CATDS: 3.7280479553999199E-2; n = 1
# [31] = test system: PRKCQ; details: read-out: apparent Kd; compound concentrations: 100 nM and 1000 nM (sheet 'Samples'), CATDS: 2.7638944484762E-2; n = 1
# [32] = test system: PRKG1; details: read-out: apparent Kd; compound concentrations: 100 nM and 1000 nM (sheet 'Samples'), CATDS: 7.0196377588655406E-2; n = 1
# [33] = test system: PRKX; details: read-out: apparent Kd; compound concentrations: 100 nM and 1000 nM (sheet 'Samples'), CATDS: 0.203063152086782; n = 1
# [34] = test system: RPS6KA4; details: read-out: apparent Kd; compound concentrations: 100 nM and 1000 nM (sheet 'Samples'), CATDS: 3.80124112320347E-2; n = 1
# [35] = test system: AGPS; details: read-out: apparent Kd; compound concentrations:100 nM and 1000 nM (sheet 'Samples'); n = 1
# [36] = test system: COX5A; details: read-out: apparent Kd; compound concentrations:100 nM and 1000 nM (sheet 'Samples'); n = 1
# [37] = test system: TGFBR1; details: read-out: apparent Kd; compound concentrations:100 nM and 1000 nM (sheet 'Samples'); n = 1
# [38] = test system: DDX3X;DDX3Y; details: read-out: apparent Kd; compound concentrations:100 nM and 1000 nM (sheet 'Samples'); n = 1
# [39] = test system: RIOK2; details: read-out: apparent Kd; compound concentrations:100 nM and 1000 nM (sheet 'Samples'); n = 1
# [40] = compound concentrations:100 nM and 1000 nM (sheet 'Samples')
smiles,measurement,setting,value
C=CC(=O)Nc1cc(-c2nn(C3CCC(N4CCN(C(C)=O)CC4)CC3)c3ncnc(N)c23)ccc1Oc1ccccc1 (stereo not shown) [TX-85-1],potency estimated from few doses,[1]; [40],2280 nM
same,potency estimated from few doses,[2]; [40],2250 nM
same,potency estimated from few doses,[3],799 nM
same,potency estimated from few doses,[4],1550 nM
same,potency estimated from few doses,[5],1480 nM
same,potency estimated from few doses,[6],712 nM
same,potency estimated from few doses,[7],1620 nM
same,potency estimated from few doses,[8],918 nM
Cl.O=C(Nc1cccc(-c2nn3ncccc3c2-c2ccnc(Nc3cccnc3)n2)c1)c1c(F)cccc1F [GSK312879A],potency estimated from few doses,"[1]; compound concentrations: 100 nM and 1000 nM (sheet 'Samples'), CATDS: 0.123574579018809",1640 nM
same,potency estimated from few doses,[9],841 nM
same,potency estimated from few doses,[10],1800 nM
same,potency estimated from few doses,[11],2310 nM
same,potency estimated from few doses,[12],1950 nM
same,potency estimated from few doses,[13],116 nM
same,potency estimated from few doses,[14],1070 nM
CCn1c(-c2nonc2N)nc2c(C#CC(C)(C)O)ncc(OC3CCNCC3)c21.O=C(O)C(F)(F)F [GSK619487A],potency estimated from few doses,"[2]; compound concentrations: 100 nM and 1000 nM (sheet 'Samples'), CATDS: 4.2627279294918302E-2",91.5 nM
same,potency estimated from few doses,"[15]; compound concentrations: 100 nM and 1000 nM (sheet 'Samples'), CATDS: 2.7204551549319601E-2",1300 nM
same,potency estimated from few doses,[16],1190 nM
same,potency estimated from few doses,[17],26.9 nM
same,potency estimated from few doses,[18],38 nM
same,potency estimated from few doses,[19],58.6 nM
same,potency estimated from few doses,[20],61.6 nM
same,potency estimated from few doses,[21],49 nM
same,potency estimated from few doses,[22],53.9 nM
same,potency estimated from few doses,[23],7.55 nM
same,potency estimated from few doses,[24],2.74 nM
same,potency estimated from few doses,[25],21.1 nM
same,potency estimated from few doses,[26],1810 nM
same,potency estimated from few doses,[27],55.5 nM
same,potency estimated from few doses,[28],1210 nM
same,potency estimated from few doses,[29],1540 nM
same,potency estimated from few doses,[30],162 nM
same,potency estimated from few doses,[31],1130 nM
same,potency estimated from few doses,[32],20.1 nM
same,potency estimated from few doses,[33],1.58 nM
same,potency estimated from few doses,[34],148 nM
Fc1ccc(-c2cc(-c3c[nH]nc3-c3ccccn3)ccn2)cc1 [GW680975X],potency estimated from few doses,[35],1790 nM
same,potency estimated from few doses,[36],132 nM
same,potency estimated from few doses,[37],960 nM
COc1cccc(C2=C(Nc3cccc(O)c3)C(=O)NC2=O)c1 [SB-390771],potency estimated from few doses,[1]; [40],2060 nM
same,potency estimated from few doses,[15]; [40],1930 nM
same,potency estimated from few doses,[38],2110 nM
same,potency estimated from few doses,[39],2460 nM
